Drawing on PubChem BioAssay, this text covers z-score and composite z-score for twelve molecules.

Assay [1] is described as follows: HepG2 liver cancer cell viability effects, profiling panel, resazurin fluorescence, 24 h, PK04 Diversity Set (AID 1172). Further: test concentration not given here. Particulars: higher = more signal. For orientation: Alamar Blue is a resazurin reagent that responds to reducing activity.
Assay [2] in a line: basal S. cerevisiae growth modulation, no modifier, primary screen, OD600, strain BY4716, 24 h, basal condition (AID 1173). The note with it: OD600, 24 h, higher = more signal, called active from +8 up or from −8 down.
Assay [3] is described as follows: MM1S myeloma cell viability, profiling panel, resazurin fluorescence, basal, 24 h, PK04 Diversity Set (AID 1174).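 Further: MM1S multiple myeloma cell line; test concentration not given here.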 Particulars: higher = more signal, called active from +8 up or from −8 down.
The target of assay [4] is Dihydroorotate dehydrogenase (quinone), mitochondrial (Plasmodium falciparum (isolate 3D7)) (UniProt Q08210). Briefly: PfDHODH enzyme inhibitors, primary screen, biochemical, C-terminal His tag, absorbance 600 nm (AID 1175).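 Further: recombinant parasite enzyme with a five histidine tag at its C terminus; test concentration not given here.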 The note with it: DCIP absorbance 600 nm, higher = more signal, called active from +8 up or from −8 down.
Sequence of Dihydroorotate dehydrogenase (quinone), mitochondrial (Plasmodium falciparum (isolate 3D7)) (Q08210 whole entry, looked up): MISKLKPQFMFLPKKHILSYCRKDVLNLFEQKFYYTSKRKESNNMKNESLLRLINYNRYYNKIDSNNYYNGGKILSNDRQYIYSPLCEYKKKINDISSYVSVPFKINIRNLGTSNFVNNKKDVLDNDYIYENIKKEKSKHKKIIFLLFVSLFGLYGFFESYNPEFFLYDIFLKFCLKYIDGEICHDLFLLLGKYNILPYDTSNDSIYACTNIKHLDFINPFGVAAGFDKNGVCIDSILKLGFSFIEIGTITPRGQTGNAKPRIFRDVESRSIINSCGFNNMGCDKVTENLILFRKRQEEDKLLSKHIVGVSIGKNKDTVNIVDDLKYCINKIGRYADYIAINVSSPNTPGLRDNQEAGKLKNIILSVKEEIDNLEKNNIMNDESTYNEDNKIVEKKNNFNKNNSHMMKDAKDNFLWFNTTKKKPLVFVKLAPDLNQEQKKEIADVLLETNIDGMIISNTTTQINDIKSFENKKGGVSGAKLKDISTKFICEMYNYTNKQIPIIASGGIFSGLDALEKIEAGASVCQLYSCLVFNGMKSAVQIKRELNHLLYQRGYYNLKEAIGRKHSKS
The nature of assay [5]: P. aeruginosa biofilm formation inhibitors, primary screen, strain PAO1, LB-PBS medium, absorbance 600 nm (AID 1176). Further: test concentration not given here. Particulars: P. aeruginosa PAO1 growth/biofilm, A600, 12 h; higher = more signal.
Assay [6] is described as follows: S. cerevisiae RM11-1a growth modifiers, primary screen, strain RM11-1a, OD600, basal, 24 h (AID 1177).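 Further: cultures grown under basal conditions with no added stressor; test concentration not given here.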 The note with it: OD600, 24 h, higher = more signal, called active from +8 up or from −8 down.
Assay [7] in a line: E. coli acrAB mutant growth effects, primary screen, E. coli filamentation inducers, strain DRC39, OD650, 24 h (AID 1178).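 Further: growth measured as culture turbidity by optical density at 650 nm; test concentration not given here.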 Particulars: higher = more signal, called active from +8 up or from −8 down.
A short description of assay [8]: E. coli acrAB mutant growth effects, primary screen, E. coli filamentation inducers, strain DRC39, OD650, 48 h (AID 1179).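 Further: screen aims at cell division blockers that make cells filament.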 Particulars: E. coli DRC39 delta-acrAB growth, higher = more signal, called active from +8 up or from −8 down.
Assay [9] is described as follows: RPMI8226 myeloma cell viability, profiling panel, resazurin fluorescence, basal, 24 h, PK04 Diversity Set (AID 1180).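 Further: RPMI8826 multiple myeloma cell line at 5000 cells per well; test concentration not given here.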 Particulars: higher = more signal.
Assay [10] has as its target E3 ubiquitin-protein ligase XIAP (Homo sapiens) (UniProt P98170). The assay can be described thus: XIAP binders, primary screen, biophysical, small-molecule microarray, fluorescence 635 nm (AID 1181).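 Further: score merges 667 nm emission and signal to noise over triplicate slides.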 The note with it: small-molecule microarray binding, higher = more signal.

The structures appear in SMILES notation. Calls of active or inactive are those of the source. Unless noted, how the calls were made is not given here.

Sequence of E3 ubiquitin-protein ligase XIAP (Homo sapiens) (P98170 whole entry, looked up): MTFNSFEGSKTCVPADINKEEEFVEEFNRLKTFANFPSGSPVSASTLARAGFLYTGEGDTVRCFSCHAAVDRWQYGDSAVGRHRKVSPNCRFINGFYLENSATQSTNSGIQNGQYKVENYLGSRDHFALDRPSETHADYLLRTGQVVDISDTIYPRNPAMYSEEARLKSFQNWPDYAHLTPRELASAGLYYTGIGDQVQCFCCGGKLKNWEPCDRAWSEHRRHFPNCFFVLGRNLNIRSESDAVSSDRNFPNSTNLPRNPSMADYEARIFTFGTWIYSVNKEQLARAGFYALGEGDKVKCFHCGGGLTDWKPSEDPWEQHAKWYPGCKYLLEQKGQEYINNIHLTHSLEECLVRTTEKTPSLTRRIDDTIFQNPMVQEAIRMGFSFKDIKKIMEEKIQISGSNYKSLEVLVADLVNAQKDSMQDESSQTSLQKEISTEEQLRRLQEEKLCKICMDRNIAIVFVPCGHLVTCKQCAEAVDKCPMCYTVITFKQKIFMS

As to `COCCOC(=O)N1C(=O)[C@@]2(c3cc(C#CCCO)ccc31)[C@H](c1ccccc1OCCO)N1[C@H](c3ccccc3)[C@H](c3ccccc3)OC(=O)[C@H]1[C@@H]2C(=O)Nc1nc2ccccc2s1`, the z-score in assay [1] was 1.03; in [2] it was 1.13 (inactive); in [3] it was -0.125 (inactive); in [5], 2.51 (inactive); in assay [6] it was 1.79 (inactive); in [7] it was -0.233 (inactive). The z-score in assay [8] was -0.324 (inactive); in [9] it was -0.411. Also, the results for the composite z-score in assay [4] and in assay [10] were -0.26 (inactive) and -0.115, respectively.

In the case of `O=C1O[C@H](c2ccccc2)[C@H](c2ccccc2)N2[C@H]1[C@@H](C(=O)Nc1nc3ccccc3s1)[C@]1(C(=O)Nc3ccc(C#CC4(O)CCCCCC4)cc31)[C@H]2c1ccccc1OCCO`, the z-score in assay [1] was 0.162; in assay [2], 1.49 (inactive); in assay [3], -3.4 (inactive); in [5], 3.52 (inactive); in assay [6], 2.74 (inactive); in assay [7] it was -0.295 (inactive). Also, the results for the z-score in assay [8] and in assay [9] were -0.508 (inactive) and -5.13, respectively. The values for the composite z-score in assay [4] and in [10] were -1.28 (inactive) and 0.25, respectively.

As for `O=C1C[C@@](C(=O)NCCN2CCOCC2)(c2ccc([N+](=O)[O-])cc2)[C@@H](c2ccc(CO)cc2I)N1C1CCCCC1`, the z-score was 0.95 in assay [1]; -2.72 (inactive) in [2]; 1.11 (inactive) in [3]; -0.261 (inactive) in [5]; -1.19 (inactive) in assay [6]; 0.497 (inactive) in assay [7]. The z-score is 0.356 (inactive) in assay [8] and 0.891 in assay [9]. Besides, the composite z-score in assay [4] is 0.362 (inactive); in assay [10] it was 0.0223.

Take `CC(C)(C)OC(=O)CC[C@]1(C(=O)NCc2ccccc2)N=C(c2ccc(OCCCO)cc2)O[C@H]1c1ccccc1CN=[N+]=[N-]`: the z-score in assay [1] is -1.08; in [2] it was 0.103 (inactive); in assay [3], -1.49 (inactive); in [5] it was 0.702 (inactive); in assay [6], 0.53 (inactive); in assay [7], 0.414 (inactive). For the same molecule, the figures for the z-score in [8] and in assay [9] were 0.391 (inactive) and -0.551, respectively. The composite z-score is 0.281 (inactive) in assay [4] and 0.0942 in [10].

`CCCC[C@@H]1C[C@H]1[C@@H](NC(=O)Cc1ccccc1)c1ccc(-c2ccccc2)cc1`: the z-score was 1.21 in assay [1]; 0.953 (inactive) in assay [2]; 0.143 (inactive) in [3]; -1.19 (inactive) in assay [5]; 0.636 (inactive) in [6]; -0.104 (inactive) in assay [7]. Also, the z-score in assay [8] was 0.289 (inactive); in assay [9], -1.18. Besides, the figures for the composite z-score in assay [4] and in assay [10] were 0.183 (inactive) and -0.0351, respectively.

Take `COC(=O)[C@@]1(Cc2ccccc2)[C@H]2c3cc(C(=O)N(C)C)n(CCc4ccc(O)c(OC)c4)c3C[C@H]2CN1C(=O)c1ccccc1`: the z-score was 0.0393 in assay [1]; 0.483 (inactive) in assay [2]; -0.207 (inactive) in [3]; 0.454 (inactive) in [5]; 0.194 (inactive) in assay [6]; -0.514 (inactive) in [7]. The z-score in [8] is -0.253 (inactive); in assay [9], 0.0379. Also, the composite z-score in assay [4] was -0.487 (inactive); in assay [10], -0.0373.

With `COCCOC(=O)N1C(=O)[C@@]2(c3cc(C#CC4=CCCCC4)ccc31)[C@H](c1ccccc1OCCO)N1[C@H](c3ccccc3)[C@H](c3ccccc3)OC(=O)[C@H]1[C@@H]2C(=O)N1CCCCCCC1`, the z-score in assay [1] was 0.133; in assay [2], 1.86 (inactive); in [3] it was -4.58 (inactive); in [5] it was 0.365 (inactive); in assay [6] it was 2.01 (inactive); in assay [7], 0.105 (inactive). Further, the z-score in assay [8] is -1.32 (inactive); in [9], -3.11. Besides, the composite z-score is 0.668 (inactive) in assay [4] and -0.0663 in assay [10].

Turning to `O=C(NCc1ccccc1)[C@@H]1c2ccccc2C(=O)N(Cc2ccccc2C(F)(F)F)[C@H]1c1ccc(CO)cc1`, the z-score in [1] was -0.431; in assay [2], 0.036 (inactive); in assay [3], -0.433 (inactive); in assay [5], 1.19 (inactive); in [6], 0.0858 (inactive); in assay [7] it was 0.232 (inactive). In addition, the z-score is 0.56 (inactive) in assay [8] and -0.137 in assay [9]. For the same molecule, the values for the composite z-score in assay [4] and in assay [10] were 0.154 (inactive) and -0.107, respectively.

`C=CCNC(=O)[C@H]1[C@@H]2C(=O)O[C@@H](c3ccccc3)[C@@H](c3ccccc3)N2[C@@H](c2ccc(O)cc2)[C@]12C(=O)N(C(=O)OCCOC)c1ccccc12`: the z-score is -0.757 in assay [1]; 0.628 (inactive) in assay [2]; -0.331 (inactive) in assay [3]; 0.229 (inactive) in assay [5]; 0.931 (inactive) in assay [6]; -0.919 (inactive) in [7]. The z-score in assay [8] was -1.08 (inactive); in assay [9] it was 0.164. In addition, the composite z-score is 0.747 (inactive) in assay [4] and -0.02 in assay [10].

As to `CCOC(=O)C[C@H]1[C@H](OC(=O)Cc2ccc3c(c2)OCO3)[C@@H](NC(=O)Cc2ccc(OC)cc2)c2cc(OCCCO)ccc2N1C(=O)c1ccc2ccccc2n1`, the z-score in assay [1] was -0.337; in assay [2], -1.12 (inactive); in assay [3], 0.853 (inactive); in assay [5] it was 0.82 (inactive); in assay [6] it was -2.18 (inactive); in assay [7] it was 2.3 (inactive). Further, the figures for the z-score in assay [8] and in [9] were 2.12 (inactive) and 0.0153, respectively. In addition, the results for the composite z-score in [4] and in assay [10] were -0.689 (inactive) and 0.0526, respectively.

Consider `CCOC(=O)C[C@H]1[C@H](OC(=O)c2cc3ccccc3oc2=O)[C@@H](NC(=O)Cc2ccc(OC)cc2)c2cc(OCCCO)ccc2N1C(=O)c1ccc2ccccc2n1`, for which the z-score in assay [1] is -0.604; in assay [2] it was -1.05 (inactive); in assay [3] it was -0.377 (inactive); in assay [5], -0.234 (inactive); in [6] it was -0.315 (inactive); in [7] it was 0.928 (inactive). The z-score in assay [8] is 0.337 (inactive); in assay [9], -0.0615. Also, the composite z-score was 0.0564 (inactive) in assay [4] and -0.0414 in assay [10].

Regarding `COc1ccc([Si](C)(C)[C@@H]2[C@@H](CC(=O)N3Cc4ccccc4C[C@H]3CO)O[C@]3(C(=O)N(Cc4cccc(N5C(=O)c6cccc7cccc5c67)c4)c4ccccc43)[C@H]2C)cc1`, the z-score in [1] was -0.468; in assay [2], 0.517 (inactive); in assay [3], -1.54 (inactive); in assay [5], 1.42 (inactive); in assay [6], 0.618 (inactive); in assay [7] it was 0.226 (inactive). The z-score in assay [8] is -0.143 (inactive); in assay [9], -0.711. Moreover, the composite z-score is -3.83 (inactive) in [4] and -0.253 in assay [10].
